Assay results: PubChem BioAssay AID686971 (National Center for Advancing Translational Sciences (NCATS), 2013)
Screen size: about 360,000 compounds; about 7,500 (2.1%) were called active. Inconclusive results (about 8%) are left out. For the sample, actives were picked, then their nearest neighbours and some compounds at random. Values without a mark were called inactive. The call rests on the fitted dose curve; in most records, active means well fitted cell-killing curve with a large enough effect; inconclusive means small, poorly fitted or top-dose-only effect, or effect the other way, or another doubt; inactive means no such curve, though single readings can be large or run the other way.

Assay: qHTS for induction of synthetic lethality in tumor cells producing 2HG: qHTS for the HT-1080-IDH1KD cell line
Conditions: HT-1080 IDH1 knockdown viability, ATP luminescence, 48 h; series mostly up to 46.1 µM; activity, negative = toxicity: at the top concentration
Text: Unbiased genomic sequencing for 22 glioma genomes found recurrent mutation of IDH1 on chromosome 2q33, a gene encoding the cytosolic isoform of IIDH1 associated with the tri-carboxylic acid cycle (TCA) that catalyzes the oxidative decarboxylation of isocitrate, yielding alpha-ketoglutarate and CO2 via NADP+ to NADPH conversion. Subsequent studies confirmed the recurrent IDH mutations in up to 70% of secondary gliomas and in 10% of AML cases. In addition, the somatic mutation of cancer-associated IDH1 is a point mutation resulting in various amino-acid substituents at Arginine132 (IDH1 R132), a key residue found in the enzyme's active site that when mutated, results in the loss-of-function in metabolizing isocitrate but confers a gain-of-function to produce the oncometabolite 2-hydroxyglutarate (2HG). This in effect defines IDH1 as an oncogene and provides an extraordinary opportunity to discover chemical probes against mutant IDH1 that may translate into much needed new therapies for glioma and AML patients.
This assay aims to perform a synthetic-lethal screen for chemical probes specific for 2HG-producing tumor cells using matched paired cell lines (1) HT-1080-NT fibrosarcoma cell line that overproduces 2HG and (2) HT-1080-IDH1KD cell line which has IDH1 expression knocked-down. Desirable compounds are toxic to the NT fibrosarcoma cell line but not to the IDH1KD cell line. The data in this AID corresponds to the results of the qHTS against the HT-1080 IDH1KD cell line.
[1] Dang L, Jin S, Su SM. IDH mutations in glioma and acute myeloid leukemia. Trends of Mol Med. 2010; 16(9): 387-97.
[2] Dang L et al. Cancer-associated IDH1 mutations produce 2-hydroxyglutarate. Nature. 2010; 465(7300):966.
Molecular Libraries Probe Production Centers Network [MLPCN]
NIH Chemical Genomics Center [NCGC]
Assay Submitter (PI): Lenny Dang Ph.D., Agios Pharmaceuticals
Suspensions of trypsinized HT-1080-IDH1KD cells were dispensed into white, tissue culture-treated, solid 1536-well plates at 5uL/well (750 cells/well final concentration) in RPMI medium supplemented with 5% FBS. Plates were incubated at 37 degrees C for 2 hours, after which 23 nL of compounds or DMSO were delivered to each well using a pin tool. Plates were then incubated at 37 degrees C for an additional 48 hours. CellTiter-Glo viability reagent (Promega) was dispensed into wells (2.5uL/well) and incubated at room temperature for 10 minutes. The plates were measured on a PerkinElmer ViewLux plate reader for luminescent signal (clear filter, 1 sec exp.). DMSO-treated control wells and media-only (no cells) control wells were used to normalize %Activity of identified toxic compounds; DMSO-treated wells corresponded to 0%Activity (100% viability), while media-only controls were used to normalize 100%Activity (0% viability). To minimize variability between cell lines, both HT-1080-NT and HT-1080-IDH1KD lines were dispensed and treated with identical compound series in single batches.
Concentration-response curves were fitted to the signals arising from the resulting luminescence. The concentration-effect curves were then classified based on curve quality (r2), response magnitude and degree of measured activity, and compounds were subsequently categorized based on their curve class.
Potency means the concentration at half of the fitted maximal effect.

Point of comparison: `COc1ccc(CCNC(=O)CN(c2ccccc2)S(=O)(=O)c2ccccc2)cc1`, “activity, negative = toxicity” value -17.4%. Against it:
- COc1ccccc1N1CCN(C(=O)c2c(-c3c(Cl)cccc3Cl)noc2C)CC1 — higher, -2.34%
- COc1ccccc1N1CCN(C(=O)c2ccc(Cl)c(S(=O)(=O)N3CCCC3)c2)CC1 — higher, -0.548%
- C[C@H](NC(=O)CC[C@H]1O[C@@H](n2ccc(=O)[nH]c2=O)[C@H](O)[C@@H]1O)c1cccc2ccccc12 — higher, 19.5%
- C[C@@H]1CN([C@@H](C)CO)C(=O)CCCn2nncc2CO[C@H]1CN(C)C(=O)Nc1ccc(C(F)(F)F)cc1 — higher, -7.94%
- C[C@@H]1CN([C@@H](C)CO)C(=O)c2cc(Br)cnc2O[C@@H]1CN(C)C(=O)C1CCCCC1 — higher, 19.4%
- CC1=C(C(=O)N2CCOCC2)CC(CC(=O)NCc2cccs2)C(=O)N1CCCN1CCCC1=O (stereo unspecified) — higher, 14.2%
- CCCCN1CC(COCc2ccccc2)OCCS1(=O)=O (stereo unspecified) — higher, 8.5%
- CCCCC[C@H](C)N1C[C@@H](COCc2ccccc2)Oc2cc(N3CCC[C@@H]3CO)ccc2S1(=O)=O — higher, 6.19%
- C[C@H](CO)N1C[C@H](C)[C@@H](CN(C)S(=O)(=O)c2ccc(F)cc2)OCc2cnnn2CCCC1=O — higher, 0.103%
- CC1(Oc2cccc(F)c2)CCN(Cc2ccccc2OC(F)F)C1 (stereo unspecified) — higher, 15.1%
- Cc1[nH]n(-c2ccc([N+](=O)[O-])cc2)c(=O)c1C=NCCN1CCN(C(=O)c2ccccc2F)CC1 — lower, -28.4%
- CC1(C(=O)NCc2ccccc2)CSCC(=O)N1CCCN1CCOCC1 (stereo unspecified) — higher, -9.76%
- O=C(CCCN1C(=O)C(c2ccccc2)Oc2cccnc21)Nc1ccccc1Br (stereo unspecified) — higher, 0.333%
- COc1ccc(-c2ccc3[nH]c4c(c3c2)CCN2C[C@H]3[C@H](C)ON(C)[C@H]3C[C@@H]42)cc1 — lower, -27.7%
- CCN(CC)CCn1cnc2c1c(=O)[nH]c(=O)n2Cc1ccccc1 — higher, 1.96%
- COCCn1cnc2c1c(=O)n(Cc1ccc(Br)cc1)c(=O)n2Cc1ccccc1 — higher, -1.2%
- FC(F)(F)c1cccc(-c2nc3ccccc3n2C(c2ccccc2)c2nc3ccccc3[nH]2)c1 (stereo unspecified) — higher, -15.5%
- CCN(CC)C(=O)C1CCCN(Cc2cccc(Cl)c2)C1 (stereo unspecified) — higher, 12.2%
- CC1(C(=O)Nc2ccccc2Br)CCN1C(=O)CC1CC1 (stereo unspecified) — higher, 3.95%
- CC(C)OC(=O)CC(=O)CC(O)c1cccc([N+](=O)[O-])c1 (stereo unspecified) — higher, -12.4%
- COC(=O)C1(C(=O)OC)C/C=C\CN(S(=O)(=O)c2ccccc2[N+](=O)[O-])CCC1 — higher, 6.9%
- CC(=O)Nc1ccc(C=CC(=O)c2ccc([N+](=O)[O-])cc2)cc1 — higher, 6.51%
- Nn1cnnc1N/N=C/c1cc([N+](=O)[O-])c(Cl)cc1Cl — higher, 1.7%
- O=C(Nc1ccncc1)c1ccc(Cl)c([N+](=O)[O-])c1 — higher, 7.37%
- CC(CC(=O)O)C(=O)c1ccc(Cl)c([N+](=O)[O-])c1 (stereo unspecified) — higher, 2.94%
- CC(=O)C[C@@H]1OC[C@H](CO)N1S(=O)(=O)c1ccc(C)cc1 — higher, 22.6%
- Cn1ncc([N+](=O)[O-])c1C(=O)Nc1cc(Cl)ccc1Cl — higher, -2.97%
- CCCC/C=C/c1cccc2nncn12 — higher, 0.514%
- CN(C)C(CNC(=O)c1cc(Br)c(Br)s1)c1ccco1 (stereo unspecified) — higher, -0.0129%
- CC1CCN(C(=O)CSc2nnc(-c3ccco3)n2N)CC1 — higher, 9.04%
- O=C(CCCOc1ccc(Cl)cc1Cl)NNC(=O)C1CCC1 — higher, -11.3%
- COc1cccc(CN2CCC(C(=O)NC(c3ccc4c(c3)OCO4)c3ccccn3)CC2)c1 (stereo unspecified) — higher, -8.81%
- O=C1NC(Cc2ccccc2)c2nc3ccc(Br)cc3c(=O)n2-c2cc3ccccc3cc21 (stereo unspecified) — higher, -9.22%
- COc1ccc(CN2C(=O)C(CC(=O)NC3CCCCC3)CC(C(=O)N3CCOCC3)=C2C)cc1 (stereo unspecified) — higher, -3.06%
- COc1ccccc1CCNS(=O)(=O)c1cn(C)nc1C — higher, -0.537%

For `COc1ccccc1N1CCN(C(=O)c2cc(=O)c3cc(C)cc(C)c3o2)CC1`, the Potency was 0.0103 µM (active).
For `CCCCC[C@H](C)N1C[C@@H](COCc2ccccc2)Oc2cc(N3CC[C@@H](N(C)C)C3)ccc2S1(=O)=O`, the Potency was 18.4 µM (active).
In the case of `Cc1[nH]n(-c2ccc(Cl)cc2)c(=O)c1/C=N/n1c(C)nc2ccccc2c1=O`, the Potency is reported as 16.4 µM (active).
With `N=c1c2c(-c3ccccc3)c(-c3ccccc3)n(Cc3ccccc3)c2ncn1CCCO` the Potency was 5.62 µM (active).
For `CC[C@@H]1Cc2cc(O)ccc2C2=C1c1ccc(O)cc1C[C@H]2CC`, the Potency was 14.6 µM (active).
For `NC(N)=N/N=C/c1ccc(Cl)c([N+](=O)[O-])c1`, the Potency was 23.1 µM (active).
With `O=C(/C=C/c1ccc(Cl)c([N+](=O)[O-])c1)c1ccc(O)cc1` the Potency was 11.6 µM (active).
In the case of `O=C(NC(c1ccc(-c2ccccc2)cc1)c1cnccn1)C1CCN(CCOc2ccc(Cl)cc2Cl)CC1` (stereo unspecified), the Potency is reported as 14.6 µM (active).
For `CCCCc1c(-c2ccc(Br)cc2)ncn1CCc1ccccc1OC`, the Potency was 7.31 µM (active).

In the case of `Cn1c(COc2ccc(Cl)cc2)nc2ccccc2c1=O`, the activity, negative = toxicity is reported as 4.13% [at 9.24 µM].
